Holding throughout (settings): concentration: 1 μM, replicates: in singlicate; n = 1
The test system of assay [1] is T1, TIE2.
T1 construct: gene TEK

Assay [2] relates to TLK1.
The subject of assay [3] is TLK2.
For assay [4], the system named is TNIK.
Assay [5] has as its system TNK1.
Assay [6] has as its system TNK2.
The subject of assay [7] is TNNI3K.
Assay [8] concerns T2, TRKA.
T2 construct: gene NTRK1

In assay [9] the test system is TRKB.
In assay [10] the test system is T3, TRKC.
T3 construct: gene NTRK3

Molecules are shown by their SMILES.

The values that follow come from publication PMC5540273 (PLoS ONE, 2017).
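Note: KINOMEscan kinase panel screen.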

Consider `CCC(=O)c1c(-c2ccccc2)c2cc(Cl)ccc2c(=O)n1Cc1cc(C(=O)NC2CC2)n(C)n1`, for which the “%Inh” value amounted to 0% in [1]; 8% in assay [2]; 0% in assay [3]; 0% in assay [4]; 0% in assay [5]; 0% in assay [6]. For the same compound, the “%Inh” value in assay [7] stood at 0%; in assay [8], 0%; in assay [9], 0%; in [10] it was 7%.
With `CCS(=O)c1ccc(-c2coc3ccc(-c4nnc(C)o4)cc23)cc1` (stereo not shown), the “%Inh” value in assay [1] was 10%; in assay [2], 17%; in assay [3], 0%; in assay [4], 12%; in assay [5] it was 0%; in assay [6] it was 3%. The “%Inh” value is given as 0% in assay [7], 28% in assay [8], 5% in assay [9] and 5% in assay [10].
Turning to `CCc1nc(-c2cccc(C)c2)c(-c2ccncc2)s1`, the “%Inh” value is 12% in assay [1]; 24% in [2]; 0% in [3]; 59% in assay [4]; 2% in assay [5]; 0% in assay [6]. For the same compound, the “%Inh” value came out at 0% in assay [7], 11% in assay [8], 0% in assay [9] and 0% in assay [10].
In the case of `Cc1cccc(-c2nc(Nc3ccc4c(cnn4C)c3)c3ccccc3n2)n1` [GW876731], the “%Inh” value in assay [1] is on record as 27%; in assay [2] it was 0%; in [3], 11%; in assay [4], 0%; in assay [5], 43%; in assay [6], 0%. The “%Inh” value in [7] is 0%; in assay [8], 44%; in assay [9], 0%; in [10] it was 0%.
